Source: PubChem (several laboratories)
In the library only some 27% were active in any assay of this set; here they are far more common.
CYP2C9 inh = blockers of cytochrome P450 2C9 activity – biochemical, luminescence, ADME assay, primary screen; CYP2C9 Supersomes, luciferin-H conversion; P11712; actives 20% (n = 96,000); inhibition, % at 5 µM;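 active = blocking of liver enzyme CYP2C9 beyond about 50% at 5 µM, limit read from the data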
CYP2C19 inhib = blockers of cytochrome P450 2C19 activity – biochemical, luminescence, ADME assay, primary screen | inhibition, % at 5 µM | CYP2C19 Supersomes, luciferin-H EGE luminescence, 30 min | P33261 | actives 21% (n = 96,000);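 active = CYP2C19 inhibition above a set limit at 5 µM in the primary screen, cut at about 50% in these data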;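 note: plate controls were negative control wells for no effect and 2.5 mM tranylcypromine positive control for full effect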
Target sequence (P33261 whole entry, looked up): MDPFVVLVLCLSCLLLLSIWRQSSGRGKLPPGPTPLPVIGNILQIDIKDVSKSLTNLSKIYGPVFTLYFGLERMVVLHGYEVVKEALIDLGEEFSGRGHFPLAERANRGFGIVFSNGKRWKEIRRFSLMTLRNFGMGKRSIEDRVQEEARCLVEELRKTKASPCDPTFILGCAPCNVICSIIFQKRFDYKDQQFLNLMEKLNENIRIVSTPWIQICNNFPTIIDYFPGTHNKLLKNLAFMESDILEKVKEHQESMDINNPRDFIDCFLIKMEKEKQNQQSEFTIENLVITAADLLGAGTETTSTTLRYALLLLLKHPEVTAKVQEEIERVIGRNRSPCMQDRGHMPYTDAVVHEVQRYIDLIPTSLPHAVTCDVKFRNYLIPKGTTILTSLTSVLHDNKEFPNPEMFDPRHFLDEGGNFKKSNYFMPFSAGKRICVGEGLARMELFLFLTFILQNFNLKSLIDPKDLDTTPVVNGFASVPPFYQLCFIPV
CYP2C9 act = human CYP2C9 activators, primary screen, biochemical, luminescence; Cytochrome P450 2C9 (Homo sapiens), P11712; recombinant CYP2C9, luciferin-H conversion; hits give high values; factor 1 = untreated enzyme, 0 = blocked; activation factor at 5 µM; actives 1.4% (n = 96,000); AID 1024, 2008;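 active = activation factor of 2 or more for CYP2C9 at a 5 µM dose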;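 note: 0 = sulfaphenazole-blocked wells and 1 = vehicle-only wells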
EphB4 antag = EphB4-ephrin-B2 interaction antagonists, primary screen, biochemical, TNYL-RAW peptide probe, fluorescence polarization; actives 0.15% (n = 97,000); Ephrin type-B receptor 4 (Homo sapiens), P54760; EphB4 LBD / TNYL-RAW-Alexa532 peptide; inhibition, % at 7 µM; AID 720, 2007;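 active = inhibition above the screen-wide mean inhibition plus 3 SD, cut at about 15% in these data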;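 note: 0% = DMSO wells and 100% = excess unlabeled TNYL-RAW peptide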
CYP2C19 act = human CYP2C19 activators, primary screen, biochemical, luminescence; activation factor at 5 µM; 96,000 tested, under 10 active; recombinant CYP2C19, luciferin-H EGE luminescence; hits give high values; 0 = fully inhibited enzyme, 1 = untreated enzyme;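 active = activation factor of at least 2 at 5 µM in the primary screen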;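 note: 0 = wells with 2.5 mM tranylcypromine and 1 = vehicle-only wells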
Numbers without * were called inactive; x = not tested or not shown.

SMILES	CYP2C9 inh	CYP2C19 inhib	CYP2C9 act	EphB4 antag	CYP2C19 act
CN1c2ccccc2N(C)C1c1ccc2c(c1)OCO2	-2	5	1	-5	0.9
COc1c(S(=O)(=O)NCCN2CCOCC2)ccc(Cl)c1Cl	-83	80*	1.8	-4	0.2
CNC(=O)CSCc1cnn(-c2ccccc2)c1-n1cccc1	45	76*	0.5	3	0.2
COc1cc(NC(=O)c2ccc3c(c2)OCO3)c2ncccc2c1	x	x	x	4	x
COc1ccc(-n2c(C)cc(=O)c3c2CC(C)(C)CC3=O)cc1	0	-7	1	10	1.1
CCc1ccccc1NC(=O)CSc1nnc([C@@H]2CCCN2C(=O)OC(C)(C)C)o1	14	29	0.9	0	0.7
CN(CCO)C(=O)CCC(=O)Nc1ccc(S(N)(=O)=O)cc1	-25	-9	1.3	1	1.1
COc1ccc(C(=O)NCC(C)C)c(OC)c1	x	x	x	0	x
Cc1cc(C)nc(NC(=O)/C=C/c2cccs2)c1	-34	8	1.3	6	0.9
CCn1nnnc1-c1ccc(OC)c(S(=O)(=O)NCc2ccccc2)c1	28	36	0.7	1	0.6
CN(Cc1nc(-c2ccncc2)no1)S(=O)(=O)c1ccccc1	72*	99*	0.3	-7	0
Cc1ccc2cc(C)c(N3CCN(c4ccccn4)CC3)nc2c1	70*	77*	0.3	5	0.2
O=C(Nc1ccccc1N1CCN(C(=O)c2ccccc2)CC1)c1cc(Br)ccc1Cl	82*	71*	0.2	4	0.3
COC(=O)CSc1nnc(CNS(=O)(=O)c2ccc(C)cc2)n1C	-12	-12	1.1	6	1.1
COc1cccc(NS(=O)(=O)c2cc(C)ccc2OC)c1	52*	69*	0.5	4	0.3
CCN(CC)c1ccc(C2C3CCCCC3(O)CCN2CC(=O)N2CCCCC2)cc1 (stereo not given)	-10	5	1.1	4	0.9
O=C(NCC1CCCO1)C1CC(c2ccccc2Cl)=NO1 (stereo not given)	-318	56*	4.2*	8	0.4
COC(=O)c1sc(N)c(C(=O)OC)c1COC(=O)C1CC(=O)N(Cc2ccco2)C1 (stereo not given)	91*	79*	0.1	-3	0.2
COc1ccc(-n2c(C)nc3cc(C(=O)O)ccc32)cc1	-12	-19	1.1	8	1.2
N#Cc1nc(-c2ccccc2F)oc1NCc1ccccc1	66*	38	0.3	5	0.6
O=C(c1ccc(Cn2cc([N+](=O)[O-])cn2)o1)N1N=C(C(F)F)CC1(O)C(F)F (stereo not given)	62*	38	0.4	2	0.6
CC(=O)N1CCc2cc(Br)cc(S(=O)(=O)NCC3CCCO3)c21 (stereo not given)	-5	24	1.1	-2	0.8
CC(=O)NC(c1ccccc1)c1nc2ccccc2[nH]1 (stereo not given)	1	22	1	0	0.8
Cc1ccc(-n2c(C)cc3c2CCCC3=O)cc1	2	11	1	-5	0.9
CCn1c(COc2ccccc2C)nnc1SCC(=O)N1CCN(c2ccccc2)CC1	-1	-1	1	-1	1
SMILES	CYP2C9 inh	CYP2C19 inhib	CYP2C9 act	EphB4 antag	CYP2C19 act
O=C(NCCc1ccc(Cl)cc1)C1CCN(S(=O)(=O)c2cccs2)CC1	79*	84*	0.2	9	0.2
COCc1c(Br)c(C)nc(OCC(=O)O)c1C#N	9	5	0.9	0	0.9
O=C(O)c1ccc(NS(=O)(=O)/C=C/c2ccccc2)cc1	5	6	0.9	1	0.9
Cc1ccc(Nc2nc(C(=O)NCc3ccco3)cs2)cc1	91*	86*	0.1	6	0.1
COC(=O)CCCCCCCCC(=O)Nc1nc2ccccc2s1	82*	63*	0.2	-7	0.4
COc1ccccc1CNc1nc2nc(C)c(C)c(=O)n2[nH]1	70*	14	0.3	1	0.9
Cc1ccccc1OCC(=O)Nc1ccc2c(c1)OCO2	30	66*	0.7	0	0.3
Cc1oc2c(C)c(O)ccc2c(=O)c1-c1cnn(-c2ccccc2)c1	1	18	1	-6	0.8
O=c1cc(-c2ccccc2)nc2nc(COc3ccccc3)[nH]n12	28	5	0.7	-2	1
N#Cc1c2n(c(=O)[nH]c1=O)CCCCC2	x	x	x	-1	x
COc1ccc(CN2CCN(S(=O)(=O)c3ccccc3)CC2)cc1Br	96*	99*	0	-9	0
Cc1ccc(N2C(=O)C3ON(c4ccccc4)C(c4ccncc4)C3C2=O)cc1 (stereo not given)	97*	100*	0	-5	0
CC(=O)c1ccc(-c2nc3ccccc3n2C)o1	28	61*	0.7	0	0.4
CCN(CC)S(=O)(=O)c1cc(Br)c(C)cc1OC	-104	41	2*	5	0.6
CCOC(=O)c1nnn(-c2nc(N3CCCC3)nc(N3CCCC3)n2)c1-c1ccccc1	23	51*	0.8	-6	0.5
CCN(CC)S(=O)(=O)c1ccc2c(c1)nc(CCC(=O)OCC(=O)N1CCc3ccccc31)n2C	36	8	0.6	-9	0.9
CCNC(=O)COc1ccc2ccccc2c1	5	14	0.9	0	0.9
CCCCOC(=O)Cn1c(=O)c2c(nc(Br)n2Cc2ccccc2)n(C)c1=O	78*	89*	0.2	x	0.1
Cn1c(=O)c2cc(S(=O)(=O)Nc3ccc4c(c3)OCO4)ccc2n(C)c1=O	85*	84*	0.2	-2	0.2
CCCS(=O)(=O)N1CCC(C(=O)NCCN(CC)c2ccccc2)CC1	-35	-15	1.4	-9	1.1
CCCc1[nH]nc2c1C(CCc1ccccc1)C(C#N)=C(N)O2 (stereo not given)	69*	77*	0.3	4	0.2
COc1cc(-c2nc(S(=O)(=O)c3ccc(Cl)cc3)c(N3CCOCC3)o2)cc(OC)c1OC	62*	22	0.4	4	0.8
CCOC(=O)N1CCN(C(=O)C(CC)n2nc(C)c3sc4ccccc4c3c2=O)CC1 (stereo not given)	58*	9	0.4	-1	0.9
O=C1CC(Nc2ccccc2)C(=O)N1Cc1ccccc1 (stereo not given)	24	91*	0.8	-3	0.1
O=C(CCc1nc2ccccc2[nH]1)Nc1ccc(F)cc1	25	40	0.8	-4	0.6
CC1Cc2cc(C3(O)C(=O)c4ccccc4C3=O)ccc2N1 (stereo not given)	-142	60*	2.4*	1	0.4
Cn1c(Sc2ccccc2Cl)c(C=O)c2ccccc21	36	40	0.6	-6	0.6
O=C(c1cc2ccccn2n1)N1CCN(Cc2ccccc2)CC1	-32	96*	1.3	x	0
